Source: PubChem BioAssay AID1479148 (National Center for Advancing Translational Sciences (NCATS), 2020)
Results filed as inconclusive are left out. Active and inactive are the calls of the source. Calls follow the shape of the full dose curve.

Experiment: Confirmatory qHTS for inhibitors of SARS-S pseudo-typed particle cell entry
Conditions: SARS-S pseudotyped particle cell entry, reporter luminescence; series mostly up to 57.1 µM

SMILES	Potency
COc1ccc2cc1Oc1ccc(cc1)C[C@H]1c3c(cc4c(c3Oc3cc5c(cc3OC)CCN(C)[C@@H]5C2)OCO4)CCN1C	2.15 µM (active)
COc1cc([C@@H]2c3cc4c(cc3C(O[C@@H]3O[C@@H]5CO[C@@H](c6cccs6)OC5[C@H](O)[C@H]3O)C3COC(=O)[C@@H]32)OCO4)cc(OC)c1O (some centres not stated)	1.08 µM (active)
CCc1c2c(nc3ccc(OC(=O)N4CCC(N5CCCCC5)CC4)cc13)-c1cc3c(c(=O)n1C2)COC(=O)[C@]3(O)CC	inactive
CNC(=O)c1cc(Oc2ccc(NC(=O)Nc3ccc(Cl)c(C(F)(F)F)c3)c(F)c2)ccn1	8.57 µM (active)
COc1cc2c(cc1Cc1cccc(Cl)c1F)c(=O)c(C(=O)O)cn2[C@H](CO)C(C)C	0.0607 µM (active)
CCN(CC)Cc1cc(Nc2ccnc3cc(Cl)ccc23)ccc1O	8.57 µM (active)
COC(=O)C[C@](O)(CCCC(C)(C)O)C(=O)O[C@@H]1C(OC)=C[C@]23CCCN2CCc2cc4c(cc2[C@H]13)OCO4	1.52 µM (active)
CO[C@@]12[C@H](COC(N)=O)C3=C(C(=O)C(C)=C(N)C3=O)N1C[C@@H]1N[C@@H]12	6.07 µM (active)
CC(C)(C)NCC(O)COc1ccccc1C1CCCC1 (configuration not stated)	3.41 µM (active)
CN(C)[C@@H](CCOc1cccc2ccccc12)c1ccccc1	6.81 µM (active)
c1ccc2c(c1)Sc1ccccc1N2CC1CN2CCC1CC2 (configuration not stated)	27.1 µM (active)
Cc1cn([C@H]2C[C@H](N=[N+]=[N-])[C@@H](CO)O2)c(=O)[nH]c1=O	0.271 µM (active)
